The record followed here is PubChem BioAssay (Tox21).

Assay [1] can be described thus: qHTS assay to identify small molecule agonists of the peroxisome proliferator-activated receptor delta (PPARd) signaling pathway - cell viability counter screen (AID 743211). Further: on the % scale 0 is the no-effect control and ±100 the full control effect; nearly all actives have a fitted effect of over 55% in size. To be noted: PPARd-bla HEK293H viability, CellTiter-Glo luminescence, 17 h; series mostly up to 62.6 µM. The method, boiled down: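 Tox21 library compounds, delivered in DMSO, were incubated 17 h with PPARd-bla HEK293H cells; cytotoxicity was taken from CellTiter-Glo luminescence read 30 min after reagent addition.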
(In qHTS, concentration-response curves come from the screen itself.)

Assay [2] has as its target Peroxisome proliferator-activated receptor delta (Homo sapiens) (UniProt Q03181). The experiment in a line: qHTS assay to identify small molecule agonists of the peroxisome proliferator-activated receptor delta (PPARd) signaling pathway (AID 743212; calls by dose curve; further: on the % scale 0 is the no-effect control and ±100 the full control effect). To be noted: HEK293H PPARd-UAS-bla, beta-lactamase FRET ratio, 17 h; series mostly up to 62.6 µM. The method, boiled down: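 Tox21 library screened in GeneBLAzer PPARd UAS-bla HEK293H cells. After compound treatment at 37 C, a FRET-based beta-lactamase substrate was applied for 2 h and fluorescence recorded.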

The nature of assay [3]: qHTS assay to identify small molecule antagonists of the peroxisome proliferator-activated receptor delta (PPARd) signaling pathway - cell viability counter screen (AID 743213). Further: on the % scale 0 is the no-effect control and ±100 the full control effect; nearly all actives have a fitted effect of over 50% in size. To be noted: PPARd-bla HEK293H viability, CellTiter-Glo luminescence, 17 h; series mostly up to 62 µM. The method, boiled down:
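PPARd-bla HEK293H cells (3000/well) got compound plus 300 nM L165041 agonist for 17 h at 37 C. Viability in the same wells came from CellTiter-Glo luminescence after 30 min at room temperature.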

Assay [4] in a line: qHTS assay to identify small molecule agonists of the farnesoid-X-receptor (FXR) signaling pathway - cell viability counter screen (AID 743218). Further: on the % scale 0 is the no-effect control and ±100 the full control effect; nearly all actives have a fitted effect of over 45% in size. To be noted: FXR-bla HEK293T viability, CellTiter-Glo luminescence, 16 h; series mostly up to 62.6 µM. An outline of the steps:
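Cells were seeded, left 5 h at 37 C and 5% CO2, then dosed with compound in DMSO for 16 h. After the beta-lactamase FRET read, CellTiter-Glo was added and luminescence measured 30 min later.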

The target of assay [5] is Bile acid receptor (Homo sapiens) (UniProt Q96RI1). Put plainly: qHTS assay to identify small molecule agonists of the farnesoid-X-receptor (FXR) signaling pathway (AID 743220; active means well fitted activation curve with a large enough effect in the signal ratio in the repeat runs, not every such curve was filed as active; the % refers to the signal ratio; further: on the % scale 0 is the no-effect control and ±100 the full control effect). To be noted: HEK293T FXR-UAS-bla, beta-lactamase FRET ratio, 16 h; series mostly up to 62.6 µM. An outline of the steps:
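FXR-UAS-bla HEK 293T cells carrying a UAS-driven beta-lactamase reporter were plated for 5 h at 37C/5% CO2, then exposed to DMSO-dissolved Tox21 10K compounds for 16 h at 37C. A LiveBLAzer B/G FRET substrate was loaded for 2 h at room temperature before fluorescence reading.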

Assay [6] can be described thus: qHTS assay to identify small molecule antagonists of the farnesoid-X-receptor (FXR) signaling pathway - cell viability counter screen (AID 743221; active means well fitted cell-killing curve with a large enough effect in the repeat runs, not every such curve was filed as active; further: on the % scale 0 is the no-effect control and ±100 the full control effect; nearly all actives have a fitted effect of over 50% in size). To be noted: FXR-bla HEK293T viability, CellTiter-Glo luminescence, 16 h; series mostly up to 62.6 µM. The method, boiled down:
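Cytotoxicity is taken from ATP luminescence (CellTiter-Glo, 30 min, room temperature) in FXR-bla HEK 293T cells previously incubated 16 h at 37 C with compound and chenodeoxycholic acid at 50 uM final.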

Assay [7] in a line: qHTS assay to identify small molecule agonists of the vitamin D receptor (VDR) signaling pathway - cell viability counter screen (AID 743224). Further: nearly all actives have a fitted effect of over 50% in size. Further: potency means the concentration at half of the fitted maximal effect. The settings on record: VDR-bla HEK293T viability, CellTiter-Glo luminescence, 16 h; series mostly up to 62.6 µM. An outline of the steps:
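Cells: VDR-bla, 2,000/well, settled 4 h. Treatment: compounds in DMSO, 16 h, 37C/5% CO2. Readout: CellTiter-Glo luminescence after 30 min RT.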

Assay [8] in a line: qHTS assay to identify small molecule antagonists of the vitamin D receptor (VDR) signaling pathway - cell viability counter screen (AID 743225). Further: on the % scale 0 is the no-effect control and ±100 the full control effect; nearly all actives have a fitted effect of over 50% in size. The settings on record: VDR-bla HEK293T viability, CellTiter-Glo luminescence, 16 h; series mostly up to 61 µM. The method, boiled down:
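Same-well multiplex: following 16 h treatment of HEK 293T cells carrying a UAS-driven beta-lactamase reporter with compound and agonist (3 nM final), and a 2 h FRET substrate step, CellTiter-Glo was added and luminescence read after 30 min.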

A short description of assay [9]: qHTS assay to identify small molecule agonists of the NFkB signaling pathway (AID 1159509; active means well fitted curve in the direction sought with a large enough effect in the signal ratio in the repeat runs, not every such curve was filed as active; the % refers to the signal ratio; further: on the % scale 0 is the no-effect control and ±100 the full control effect). To be noted: NFkB-bla ME-180 cells, beta-lactamase FRET ratio, 5 h; series mostly up to 61 µM. An outline of the steps: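 Agonist activity was read as beta-lactamase-driven FRET change (460 and 530 nm emission, 405 nm excitation) following 1.5 hr substrate loading at room temperature. Beforehand, ME-180 NFkB-bla reporter cells were treated with compounds for 5 hr at 37 C.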

Assay [10] is described as follows: qHTS assay to identify small molecule agonists of the NFkB signaling pathway - cell viability counter screen (AID 1159515; calls by dose curve; further: on the % scale 0 is the no-effect control and ±100 the full control effect; nearly all actives have a fitted effect of over 55% in size). The settings on record: NFkB-bla ME-180 viability, CellTiter-Glo luminescence, 5 h; series mostly up to 61 µM. The method, boiled down:
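Cells are seeded (2,000 NFkB-bla ME-180 per well), rested overnight, and dosed with DMSO-dissolved compounds for 5 hr at 37 C. Viability is then read by CellTiter-Glo luminescence after 30 min at room temperature.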

Assay [11] is described as follows: qHTS assay to identify small molecule agonists of the endoplasmic reticulum stress response signaling pathway (AID 1159516; active means well fitted activation curve with a large enough effect in the signal ratio in the repeat runs, not every such curve was filed as active; the % refers to the signal ratio; further: on the % scale 0 is the no-effect control and ±100 the full control effect). The settings on record: ESRE-bla HeLa, ER stress beta-lactamase reporter, 5 h; series mostly up to 61 µM. An outline of the steps: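 Cells are seeded at 1,500 per well and incubated overnight. Compounds in DMSO are added for 5 hr at 37 C, then beta-lactamase FRET substrate for 2 hr at room temperature, and fluorescence at 460 and 530 nm is measured.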

Assay [12] can be described thus: qHTS assay to identify small molecule antagonists of the retinoid-related orphan receptor gamma (ROR-gamma) signaling pathway - cell viability counter screen (AID 1159520). Further: nearly all actives have a fitted effect of over 50% in size. Further: potency means the concentration at half of the fitted maximal effect. To be noted: Tet-on RORgamma CHO cells viability, ATP luminescence, 16 h; series mostly up to 92.4 µM. The method, boiled down: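 Tet-on ROR gamma CHO cells were given compounds for 2 hr, then doxycycline hyclate at 1 uM final, and incubated 16 hr at 37 C. Viability was measured as ATP content by CellTiter-Glo luminescence.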

Assay [13] is described as follows: qHTS assay to identify small molecule agonists of the AP-1 signaling pathway - cell viability counter screen (AID 1159525; calls by dose curve; further: nearly all actives have a fitted effect of over 55% in size). The settings on record: ME-180 AP-1-bla cells viability, ATP luminescence, 5 h; series mostly up to 76.8 µM. The method, boiled down:
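Same-well cytotoxicity counter screen of the Tox21 10K library in ME-180 cells. The readout is ATP-dependent luminescence after 5 h compound treatment. Data are normalised to DMSO and tetra n-octyl ammonium bromide controls.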

Assay [14] can be described thus: qHTS assay to identify small molecule agonists of the AP-1 signaling pathway (AID 1159526; calls by dose curve; further: on the % scale 0 is the no-effect control and ±100 the full control effect). To be noted: ME-180 (cervical carcinoma) AP-1-bla reporter, beta-lactamase FRET ratio, 5 h; series mostly up to 76.8 µM.
Assay [15] has as its target Vitamin D3 receptor (Homo sapiens) (UniProt P11473). The experiment in a line: qHTS assay to identify small molecule antagonists of the vitamin D receptor (VDR) signaling pathway (AID 743223; active means well fitted inhibition curve with a large enough effect in the signal ratio in the repeat runs, not every such curve was filed as active; the % refers to the signal ratio; further: on the % scale 0 is the no-effect control and ±100 the full control effect). To be noted: VDR-UAS-bla HEK293T, beta-lactamase FRET ratio, 16 h; series mostly up to 61 µM. The method, boiled down: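 Quantitative HTS in VDR-bla reporter cells stimulated with 1alpha,25-dihydroxyvitamin D3, 3 nM final. Compound exposure 16 h, 37C, 5% CO2. Read-out: beta-lactamase FRET substrate fluorescence, 2 h RT.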

Assay [16] deals with Bile acid receptor (Homo sapiens) (UniProt Q96RI1). The experiment in a line: qHTS assay to identify small molecule antagonists of the farnesoid-X-receptor (FXR) signaling pathway (AID 743217; active means well fitted inhibition curve with a large enough effect in the signal ratio in the repeat runs, not every such curve was filed as active; the % refers to the signal ratio; further: on the % scale 0 is the no-effect control and ±100 the full control effect). The settings on record: HEK293T FXR-UAS-bla, beta-lactamase ratio, CDCA-stimulated, 16 h; series mostly up to 62.6 µM. The method, boiled down:
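Cells carrying a UAS-driven beta-lactamase reporter (GeneBLAzer FXR-UAS-bla HEK 293T) were plated and rested 5 h at 37 °C. Compounds in DMSO were added alongside chenodeoxycholic acid agonist at 50 uM final and left 16 h at 37 °C before FRET substrate readout.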

In assay [17] the target is Peroxisome proliferator-activated receptor delta (Homo sapiens) (UniProt Q03181). Put plainly: qHTS assay to identify small molecule antagonists of the peroxisome proliferator-activated receptor delta (PPARd) signaling pathway (AID 743215; active means well fitted inhibition curve with a large enough effect in the signal ratio in the repeat runs, not every such curve was filed as active; the % refers to the signal ratio). To be noted: HEK293H PPARd-UAS-bla, beta-lactamase FRET ratio, antagonist, 17 h; series mostly up to 62 µM. An outline of the steps: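 Cells: HEK293H with a UAS-driven beta-lactamase reporter responsive to PPARd. Compounds were co-added with L165041 (300 nM, final) and incubated 17 h at 37 C before a 2 h room-temperature FRET substrate step and fluorescence reading.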
Chain of Peroxisome proliferator-activated receptor delta (Homo sapiens) (Q03181 whole entry, looked up): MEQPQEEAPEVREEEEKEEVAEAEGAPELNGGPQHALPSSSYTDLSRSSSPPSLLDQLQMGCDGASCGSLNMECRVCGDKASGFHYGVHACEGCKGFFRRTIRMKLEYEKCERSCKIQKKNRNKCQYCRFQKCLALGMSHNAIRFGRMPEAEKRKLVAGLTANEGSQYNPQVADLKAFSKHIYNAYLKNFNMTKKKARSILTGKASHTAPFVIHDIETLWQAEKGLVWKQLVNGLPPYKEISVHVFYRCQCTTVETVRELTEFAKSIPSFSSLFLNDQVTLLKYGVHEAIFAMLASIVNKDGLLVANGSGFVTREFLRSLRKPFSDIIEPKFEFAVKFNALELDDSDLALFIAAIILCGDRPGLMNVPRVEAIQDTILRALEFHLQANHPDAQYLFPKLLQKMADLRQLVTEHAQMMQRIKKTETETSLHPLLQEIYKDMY

Assay [18] addresses Vitamin D3 receptor (Homo sapiens) (UniProt P11473). The experiment in a line: qHTS assay to identify small molecule agonists of the vitamin D receptor (VDR) signaling pathway (AID 743222; calls by dose curve; further: on the % scale 0 is the no-effect control and ±100 the full control effect). The settings on record: HEK293T VDR-UAS-bla, beta-lactamase FRET ratio, 16 h; series mostly up to 63.5 µM. An outline of the steps:
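Cells carrying a VDR-driven beta-lactamase reporter are seeded at 2,000 per well and rested 4 h. Compounds in DMSO are added for 16 h at 37C, and FRET substrate fluorescence is measured after 2 h at room temperature.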

Assay [19] addresses Nuclear receptor ROR-gamma (Homo sapiens) (UniProt P51449). Put plainly: qHTS assay to identify small molecule antagonists of the retinoid-related orphan receptor gamma (ROR-gamma) signaling pathway (AID 1159521; further: nearly all actives have a fitted effect of over 50% in size; further: potency means the concentration at half of the fitted maximal effect). The settings on record: Tet-on RORgamma CHO cells, RORE-luciferase, 16 h; series mostly up to 92.4 µM. The method, boiled down:
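Inducible-expression reporter assay: doxycycline (1 uM final) switched on RORγ in CHO cells bearing a ROR response element-luciferase construct, with test compounds present from 2 h beforehand. Decreased luminescence after 16 h defined antagonist activity.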

Results filed as inconclusive are left out. Unmarked numbers belong to inactive results. Active and inactive are the calls of the source. Unless noted, the call rests on the fitted dose curve; in most records, active means well fitted curve in the direction sought with a large enough effect in the repeat runs; inconclusive means weak or mixed curves; inactive means no such curve, though single readings can be large; an effect the other way counts as inactive or inconclusive.

Chain of Vitamin D3 receptor (Homo sapiens) (P11473 whole entry, looked up): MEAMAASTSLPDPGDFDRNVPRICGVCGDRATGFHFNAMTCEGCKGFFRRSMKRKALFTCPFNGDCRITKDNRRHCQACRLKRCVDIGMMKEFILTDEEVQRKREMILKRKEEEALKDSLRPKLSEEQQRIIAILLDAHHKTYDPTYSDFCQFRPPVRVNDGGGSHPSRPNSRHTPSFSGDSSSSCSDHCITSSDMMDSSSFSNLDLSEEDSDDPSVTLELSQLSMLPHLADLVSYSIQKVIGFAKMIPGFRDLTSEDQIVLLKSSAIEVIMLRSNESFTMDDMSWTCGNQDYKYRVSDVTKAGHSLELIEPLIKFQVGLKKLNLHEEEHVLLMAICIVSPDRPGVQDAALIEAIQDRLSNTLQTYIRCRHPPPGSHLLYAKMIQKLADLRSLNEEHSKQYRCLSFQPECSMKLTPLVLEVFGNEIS
Chain of Bile acid receptor (Homo sapiens) (Q96RI1 whole entry, looked up): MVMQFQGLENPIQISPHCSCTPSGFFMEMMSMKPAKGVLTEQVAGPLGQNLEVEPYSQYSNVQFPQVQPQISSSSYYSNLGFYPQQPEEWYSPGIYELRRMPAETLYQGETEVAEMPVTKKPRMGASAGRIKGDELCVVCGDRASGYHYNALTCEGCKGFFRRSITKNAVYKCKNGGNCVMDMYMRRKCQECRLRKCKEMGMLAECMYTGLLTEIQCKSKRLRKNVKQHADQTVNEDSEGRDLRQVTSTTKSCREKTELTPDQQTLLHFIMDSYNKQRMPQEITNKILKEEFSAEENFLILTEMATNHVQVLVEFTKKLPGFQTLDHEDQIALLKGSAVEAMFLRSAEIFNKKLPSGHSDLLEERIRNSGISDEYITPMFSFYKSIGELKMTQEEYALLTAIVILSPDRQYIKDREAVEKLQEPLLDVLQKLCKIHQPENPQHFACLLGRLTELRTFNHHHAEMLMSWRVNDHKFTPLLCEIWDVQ

As for `CCCOC(=O)c1ccc(C(=O)OCCC)nc1`, the Potency result in [1], in assay [2], in [3], in assay [4], in assay [5] and in assay [6] was “inactive” in each case. Also, the Potency result in assay [7], in assay [8] and in [12] was “inactive” throughout. Further, the result in assay [9], in assay [10], in assay [11], in assay [13] and in assay [14] was inactive.

As for `COc1ccccc1N=Nc1c(S(=O)(=O)O)cc2cc(S(=O)(=O)O)cc(NC(C)=O)c2c1O`, the Potency entry in [3], in assay [4], in [6], in [7] and in [8] was “inactive” throughout. Moreover, the outcome in assay [15], in [9], in assay [10], in [11], in assay [13] and in assay [14] was inactive.

As to `CC(=O)OCC(=O)[C@H]1CC[C@H]2[C@@H]3CCC4=CC(=O)CC[C@]4(C)[C@H]3CC[C@]12C`, the Potency result in assay [1], in [2], in [3], in [16], in assay [4] and in assay [5] was “inactive” throughout. In addition, the Potency result in assay [6], in assay [7], in assay [8] and in assay [12] was “inactive” in each case. Besides, the outcome in assay [15], in assay [9], in [10], in [11], in [13] and in assay [14] was inactive.

`O=S(=O)(c1ccccc1)c1ccc(Cl)cc1`: the Potency result in assay [2], in assay [3], in assay [17], in [4], in assay [6] and in assay [7] was “inactive” each time. Further, the Potency entry in assay [12] was “inactive”. The outcome in [18], in assay [15], in assay [9], in assay [10], in assay [11] and in [13] was inactive. For the same molecule, the result in assay [14] was inactive.

With `CCCCCCCCCCCC(=O)[O][Sn]([CH2]CCC)([CH2]CCC)[O]C(=O)CCCCCCCCCCC`, the Potency entry in assay [1], in assay [2] and in [8] was “inactive” throughout. Moreover, the Potency was 23.7 µM (active) in assay [7] and 13.3 µM (active) in assay [12]. Also, the outcome in assay [9], in assay [10], in [11], in [13] and in assay [14] was inactive.

Take `CN1CCN(c2c(F)cc3c(=O)c(C(=O)O)cn4c3c2OCN4C)CC1`: the Potency result in [2], in assay [17], in assay [6], in assay [7] and in assay [8] was “inactive” in each case. The result in [9], in assay [10] and in assay [11] was inactive. Besides, in [12], the activity, negative = cytotoxicity is 0.283% [at 19 µM]. In addition, in assay [13], the viability change, negative = cytotoxic was 12.5% [at 15.8 µM]. Besides, the activation in assay [14] is 4.3% [at 15.8 µM].

Consider `Cc1nccn1-c1ccc(Sc2cccc(C3(C(N)=O)CCOCC3)c2)cc1`, for which the Potency entry in assay [3], in assay [17], in assay [5], in assay [6] and in [8] was “inactive” each time. Further, the result in assay [9], in assay [10], in [11], in [13] and in assay [14] was inactive. For the same molecule, the Potency in assay [19] is 5.45 µM (active).

As for `CCCOCCOCCO`, the Potency result in [1], in assay [2], in [3], in assay [17], in assay [4] and in assay [6] was “inactive” in each case. Further, the Potency result in assay [7], in assay [8] and in [12] was “inactive” each time. Besides, the outcome in assay [9], in [10], in [11] and in [13] was inactive.

Regarding `CC(C)CCCC(=O)O`, the Potency result in [1], in [2], in assay [3], in assay [17], in [16] and in [4] was “inactive” throughout. Besides, the Potency entry in [5], in assay [6], in assay [7], in [8] and in assay [19] was “inactive” each time. The result in assay [9], in [10], in assay [11], in [13] and in assay [14] was inactive.
